# Data reported in PubChem BioAssay (NCATS).
# Records with an inconclusive call do not appear. Where a call stands in place of a potency, no number is given. The source holds several records for some structures; these can differ, active in one and inactive in another. Calls of active or inactive are those of the source. Unless noted, calls come from the whole dose curve; as a rule, active = well fitted curve in the direction sought with a large enough effect; inconclusive = small, poorly fitted or top-dose-only effect, or another doubt; inactive = no such curve, though single readings can be large; an effect the other way counts as inactive or inconclusive.
# Assays:
# [1] = Cytometric Cell-Based qHTS for Inhibitors of the mTORC1 Signaling Pathway in MEF (Tsc2-/-, p53-/-) Cells (AID 2660);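 note: percent of cells above a phospho-rpS6 to PI ratio cutoff in each well; series mostly up to about 38 µM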
# Outline: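 Tsc2-/-, p53-/- MEFs (empty vector) exposed to compound 24 h at 37 C, fixed, stained with Alexa-488 anti-phospho-rpS6 Ser235/236 and propidium iodide. Acumen laser scanning; phospho-S6/PI ratio thresholded against 7.5 nM rapamycin, reported as % positive cells.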
# [2] = High Content Imaging Cell-Based qHTS for Inhibitors of the mTORC1 Signaling Pathway in MEF (Tsc2-/-, p53-/-) Cells (AID 2666);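 note: percent of cells scored positive for phospho-rpS6 Ser235/236 immunostaining by imaging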
# Outline: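 Phospho-rpS6 (Ser235/236) immunofluorescence, normalized and scored as % positive cells using rapamycin and DMSO controls, was read in empty-vector Tsc2-/-, p53-/- MEFs after 24 h compound exposure at 37 C; propidium iodide counted cells.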
# [3] = High Content Imaging Cell-Based qHTS for Inhibitors of the mTORC1 Signaling Pathway in MEF Cells (AID 2667);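 note: Tsc2-/- p53-/- MEFs stably re-expressing wild-type Tsc2 exposed 24 h; series mostly up to about 38 µM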
# Outline: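 WT MEFs (Tsc2-/-, p53-/- re-expressing Tsc2), in DMEM + 10% FBS, were treated with compound for 24 h at 37 C. Cells were then fixed and stained for phospho-rpS6 Ser235/236 with propidium iodide as cell count. Values are % positive cells, with thresholds set against rapamycin-treated cells.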
# [4] = Cytometry Cell-Based qHTS for Inhibitors of the mTORC1 Signaling Pathway in MEF cells (AID 2668);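 note: Tsc2-/- p53-/- mouse embryonic fibroblasts stably re-expressing wild-type Tsc2; percent cells positive for phospho-rpS6 Ser235/236 relative to propidium iodide stain; series mostly up to about 38 µM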
# Outline: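 Phospho-rpS6 (Ser235/236) immunofluorescence over PI signal, scored as % positive cells using thresholds from 7.5 nM rapamycin and DMSO wells, after 24 h compound exposure of WT-Tsc2-rescued Tsc2-/-, p53-/- MEFs. PI cell count recorded for viability.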
# [5] = Validation screen for small molecules that induce DNA re-replication in MCF 10A normal breast cells (AID 463097); note: nearly all actives have a fitted effect of over 60% in size; note: potency is the fitted concentration of half-maximal effect
# Outline: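 Read-out is Hoechst total nuclear intensity by fluorescence scanning imager, flagging increased high-DNA-content nuclei. Compounds were incubated with MCF 10A cells for 48 hr (37 C, 5% CO2) before 40 min staining.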
# [6] = biological target: Ubiquitin carboxyl-terminal hydrolase 2 (Homo sapiens) (UniProt O75604); test: qHTS Validation Assay for Inhibitors of Ubiquitin-specific Protease USP2a Using CHOP2 as the Reporter (AID 463106)
# Outline: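 USP2 core (10 nM final) was preincubated with compound 30 min at RT in pH 8.0 Tris/CaCl2/beta-ME/CHAPS buffer. Ub-CHOP2 and reporter substrate (25 nM final each) were then added, with fluorescence (Ex 485/Em 531) read after 60 min. Data were normalized to NEM full inhibition and fitted to concentration-response curves.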
# [7] = biological target: DNA polymerase III PolC-type (Bacillus subtilis (strain 168)) (UniProt P13267); test: qHTS Validation Assay for the Inhibitors of DNA Replication in Gram-Positive Bacteria (AID 485295);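 note: reconstituted holoenzyme with PolC plus beta clamp SSB and primase; PicoGreen fluorescence of double-stranded DNA made on primed circular M13 template; series mostly up to about 57 µM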
# Outline: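 Double-stranded DNA product detected by PicoGreen fluorescence after EDTA quench. Compound incubated with B. subtilis holoenzyme (PolC, beta subunit, SSB, primase) before substrate addition; primed replication of M13Gori with dNTPs and NTPs at room temperature; DMSO defines 0% inhibition.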
# [8] = biological target: Tumor susceptibility gene 101 protein (Homo sapiens) (UniProt Q99816); test: qHTS Validation Assay for Iinhibitors of HIV-1 Budding by Blocking the Interaction of PTAP/TSG101 (AID 485342; calls by dose curve)
# Outline: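 Fluorescence polarization of 50 nM FITC-PTAP peptide bound to 10 uM Tsg101 binding domain was read after 20 min room-temperature incubation with compounds, in 10 mM HEPES pH 7.5, 0.15 M NaCl, 0.01% Tween 20.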
# [9] = qHTS Validation Assay to Find Inhibitors of Chronic Active B-Cell Receptor Signaling (AID 485345; active = well fitted curve in the direction sought with a large enough effect in the main read-out, with a control signal flat, not every such curve was filed as active)
# Outline: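 TMD8 ABC-DLBCL cells stably carrying doxycycline-inducible IkappaBalpha–green luciferase fusion plus unfused red luciferase; compounds 46 uM to 3 nM, 4 h at 37C with doxycycline. Corrected green/red luminescence ratio normalized to 10 uM MG-132 and basal cell wells; curves fitted.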
# [10] = biological target: Beta-2 adrenergic receptor (Homo sapiens) (UniProt P07550); test: qHTS validation assay of beta-arrestin-biased ligands of beta2-adrenergic receptor (AID 485366)
# Outline: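 Tango cells expressing recombinant beta2-AR and beta-arrestin with tTA-driven luciferase, in DMEM with 1% FBS. Compounds were titrated up to 46 microM for 18 hr at 37 degrees C. Luminescence was read 15 min after substrate; curves were fitted and class-assigned.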
# [11] = Quantitative high throughput screen for delayed death inhibitors of the malarial parasite plastid, 48 hour incubation (AID 488752); note: nearly all actives have a fitted effect of over 65% in size
# Outline: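 Erythrocytes infected with P. falciparum carrying an integrated firefly luciferase reporter (2% hematocrit, 0.1% parasitemia final) were exposed to compounds in RPMI 1640/0.5% Albumax for 48 h at 37 C, 5% CO2. Growth inhibition was scored as reduced luminescence.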
# [12] = biological target: Thioredoxin reductase 1, cytoplasmic (Rattus norvegicus) (UniProt O89049); test: qHTS Assay for Substrates of Mammalian Selenoprotein Thioredoxin Reductase 1 (TrxR1) (AID 488772);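 note: NADPH fluorescence in the first read after selenite addition and not the 8 min delta; series mostly up to about 57 µM; a drop in NADPH fluorescence below the no-compound background marks a TrxR1 substrate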
# Outline: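 Quantitative HTS in Tris-HCl buffer at pH 7.5 with EDTA and Tween-20, using rat TrxR1, 400 uM NADPH and 400 uM selenite (final). A fall in initial NADPH fluorescence relative to background marked substrate behaviour.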
# [13] = biological target: Thioredoxin reductase 1, cytoplasmic (Rattus norvegicus) (UniProt O89049); test: qHTS Assay for Inhibitors of Mammalian Selenoprotein Thioredoxin Reductase 1 (TrxR1) (AID 488773); conditions: Potency: inhibition;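 note: drop in NADPH fluorescence over an 8 min run after selenite addition; series mostly up to about 57 µM; nearly all actives have a fitted effect of over 40% in size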
# Outline: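 Steps: enzyme (90 nM) plus NADPH (400 uM final), 5 min at ~22 deg C; compound added, 15 min; selenite (400 uM final) added; fluorescence followed for 8 min. Concentration-response curves derived from the normalized delta values.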
# [14] = biological target: Flap endonuclease 1 (Homo sapiens) (UniProt P39748); test: qHTS Validation Assay for the Inhibitors of Human Flap endonuclease 1 (FEN1) (AID 488816)
# Outline: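 Human FEN1 (10 nM) preincubated 15 min at room temperature with compounds, then flap DNA substrate added at 50 nM final. Fluorescence read at 0 and 15 min; concentration-response fitted with four-parameter Hill equation.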
# [15] = biological target: Methanococcus maripaludis chaperonin (MmCpn) (UniProt Q6LX38); test: High-Throughput Screening for Modulators of Cytosolic Chaperonin Activity: MmCpn Primary Screen (AID 488978);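 note: 50 nM MmCpn enzyme hydrolysing 30 µM ATP at 37 °C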
# Outline: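 ATPase activity of 50 nM MmCpn was assayed with 30 uM ATP, 10 minutes at 37C, after a 5 min compound preincubation at room temperature. ADP production was read as HTRF emission at 590 and 665 nm.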
# [16] = biological target: ATP-dependent 6-phosphofructokinase (Trypanosoma brucei brucei) (UniProt O15648); test: qHTS Validation Assay to Find Inhibitors of T. brucei phosphofructokinase (AID 485368)
# Outline: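 Activity was read as ADP production by luminescence (ADP-Glo) after 45 min at room temperature. The enzyme was 1.25nM PFK in 0.1M TEA pH 8.0 with 0.5 mM F6P, 0.1mM ATP and 5 mM MgCl2. Compounds were titrated up to 57 uM and % activity normalized to no-enzyme and full-enzyme controls.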
# [17] = Quantitative high throughput screen for delayed death inhibitors of the malarial parasite plastid, 96 hour incubation (AID 488745); note: nearly all actives have a fitted effect of over 70% in size; note: potency is the fitted concentration of half-maximal effect
# Outline: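 P. falciparum carrying an integrated firefly luciferase reporter, grown in erythrocytes (2% hematocrit, 0.1% parasitemia final) in RPMI 1640/0.5% Albumax, was exposed to compound for 96 h (two generations) at 37 C, 5% CO2. Luminescence decrease indicated growth inhibition.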
# [18] = biological target: M-phase phosphoprotein 8 (Homo sapiens) (UniProt Q99549); test: qHTS Validation Assay for Inhibitors for MPP8 Chromodomain Interactions with Methylated Histone Tails (AID 488949); note: nearly all actives have a fitted effect of over 55% in size; note: potency is the fitted concentration of half-maximal effect
# Outline: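 AlphaScreen proximity signal from streptavidin donor and Ni-chelate acceptor beads (10 ug/mL each) reported binding of MPP8 to trimethyl-K9 H3(1-18) peptide, both at 50 nM. The complex formed 30 min before a 30 min compound exposure at room temperature, in PBS pH 7.4.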
# [19] = biological target: Chromobox protein homolog 1 (Homo sapiens) (UniProt P83916); test: qHTS Validation Assay for Inhibitors of HP1-beta Chromodomain Interactions with Methylated Histone Tails (AID 488953); note: nearly all actives have a fitted effect of over 50% in size; note: potency is the fitted concentration of half-maximal effect
# Outline: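 HP1-beta (50 nM) was preincubated 30 min at room temperature with biotinylated H3(1-18)K9me3 peptide (50 nM) in PBS pH 7.4, 0.01% Tween-20, then with compounds 30 min. AlphaScreen signal was read after streptavidin donor/nickel chelate acceptor beads (10 ug/mL final).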
# Sequence of Tumor susceptibility gene 101 protein (Homo sapiens) (Q99816 whole entry, looked up, the tested form may be a part): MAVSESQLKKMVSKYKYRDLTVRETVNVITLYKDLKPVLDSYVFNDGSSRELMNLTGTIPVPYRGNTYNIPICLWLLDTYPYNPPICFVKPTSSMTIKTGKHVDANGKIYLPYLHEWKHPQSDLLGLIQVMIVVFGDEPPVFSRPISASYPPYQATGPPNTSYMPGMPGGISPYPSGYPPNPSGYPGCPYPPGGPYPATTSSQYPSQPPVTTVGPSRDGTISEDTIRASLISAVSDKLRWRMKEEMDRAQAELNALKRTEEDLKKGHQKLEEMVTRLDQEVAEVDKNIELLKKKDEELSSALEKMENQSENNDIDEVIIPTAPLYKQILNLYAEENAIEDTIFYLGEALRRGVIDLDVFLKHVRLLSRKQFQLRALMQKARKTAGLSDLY
# Sequence of Thioredoxin reductase 1, cytoplasmic (Rattus norvegicus) (O89049 whole entry, looked up): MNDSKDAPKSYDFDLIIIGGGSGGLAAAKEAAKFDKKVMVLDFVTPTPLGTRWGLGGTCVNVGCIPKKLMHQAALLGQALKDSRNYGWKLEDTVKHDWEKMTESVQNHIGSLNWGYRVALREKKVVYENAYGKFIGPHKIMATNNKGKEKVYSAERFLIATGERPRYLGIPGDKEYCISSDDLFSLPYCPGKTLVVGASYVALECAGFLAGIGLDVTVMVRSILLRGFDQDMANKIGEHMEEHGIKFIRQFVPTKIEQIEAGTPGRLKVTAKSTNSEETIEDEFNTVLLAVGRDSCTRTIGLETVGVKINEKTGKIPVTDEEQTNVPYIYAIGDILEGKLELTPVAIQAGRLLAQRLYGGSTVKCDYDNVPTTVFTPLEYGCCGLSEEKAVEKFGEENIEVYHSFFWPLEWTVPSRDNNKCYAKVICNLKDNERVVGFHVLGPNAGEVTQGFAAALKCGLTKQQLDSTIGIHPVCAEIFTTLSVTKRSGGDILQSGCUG
# Sequence of DNA polymerase III PolC-type (Bacillus subtilis (strain 168)) (P13267 whole entry, looked up): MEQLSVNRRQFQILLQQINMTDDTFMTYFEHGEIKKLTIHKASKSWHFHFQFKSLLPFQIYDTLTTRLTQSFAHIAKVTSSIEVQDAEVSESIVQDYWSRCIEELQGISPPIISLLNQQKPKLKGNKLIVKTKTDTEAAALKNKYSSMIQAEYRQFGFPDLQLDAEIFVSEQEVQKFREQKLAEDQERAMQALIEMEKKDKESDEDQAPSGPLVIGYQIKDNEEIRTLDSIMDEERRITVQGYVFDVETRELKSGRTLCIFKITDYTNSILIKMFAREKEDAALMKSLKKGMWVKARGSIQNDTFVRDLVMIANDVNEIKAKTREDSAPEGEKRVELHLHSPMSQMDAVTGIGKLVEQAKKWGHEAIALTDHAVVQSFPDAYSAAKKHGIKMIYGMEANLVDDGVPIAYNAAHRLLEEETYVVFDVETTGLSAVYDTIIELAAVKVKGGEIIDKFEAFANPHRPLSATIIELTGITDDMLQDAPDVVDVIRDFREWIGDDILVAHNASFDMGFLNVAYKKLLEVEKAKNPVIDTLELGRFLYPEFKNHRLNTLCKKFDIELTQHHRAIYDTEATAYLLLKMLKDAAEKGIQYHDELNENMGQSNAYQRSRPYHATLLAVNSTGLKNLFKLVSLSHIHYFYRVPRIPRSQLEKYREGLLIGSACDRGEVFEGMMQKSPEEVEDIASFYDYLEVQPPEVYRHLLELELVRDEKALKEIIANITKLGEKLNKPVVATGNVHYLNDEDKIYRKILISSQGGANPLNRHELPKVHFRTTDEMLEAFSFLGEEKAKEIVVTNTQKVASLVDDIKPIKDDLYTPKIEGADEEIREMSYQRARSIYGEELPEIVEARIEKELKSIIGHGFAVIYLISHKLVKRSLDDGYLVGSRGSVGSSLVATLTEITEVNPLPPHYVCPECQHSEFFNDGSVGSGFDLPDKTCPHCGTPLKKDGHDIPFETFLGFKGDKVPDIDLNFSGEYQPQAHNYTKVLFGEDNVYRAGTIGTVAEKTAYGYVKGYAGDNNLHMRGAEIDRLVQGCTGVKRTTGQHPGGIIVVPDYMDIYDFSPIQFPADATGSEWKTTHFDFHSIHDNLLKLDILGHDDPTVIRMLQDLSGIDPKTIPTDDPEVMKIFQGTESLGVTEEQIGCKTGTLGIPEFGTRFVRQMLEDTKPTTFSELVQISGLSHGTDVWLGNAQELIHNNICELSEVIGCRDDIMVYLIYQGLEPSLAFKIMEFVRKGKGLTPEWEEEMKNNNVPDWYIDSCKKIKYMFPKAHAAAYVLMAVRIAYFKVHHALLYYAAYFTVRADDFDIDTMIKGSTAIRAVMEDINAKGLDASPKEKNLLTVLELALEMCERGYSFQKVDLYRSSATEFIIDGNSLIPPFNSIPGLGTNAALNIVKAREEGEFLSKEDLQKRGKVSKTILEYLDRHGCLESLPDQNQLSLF
# Sequence of Methanococcus maripaludis chaperonin (MmCpn) (Q6LX38 1-543): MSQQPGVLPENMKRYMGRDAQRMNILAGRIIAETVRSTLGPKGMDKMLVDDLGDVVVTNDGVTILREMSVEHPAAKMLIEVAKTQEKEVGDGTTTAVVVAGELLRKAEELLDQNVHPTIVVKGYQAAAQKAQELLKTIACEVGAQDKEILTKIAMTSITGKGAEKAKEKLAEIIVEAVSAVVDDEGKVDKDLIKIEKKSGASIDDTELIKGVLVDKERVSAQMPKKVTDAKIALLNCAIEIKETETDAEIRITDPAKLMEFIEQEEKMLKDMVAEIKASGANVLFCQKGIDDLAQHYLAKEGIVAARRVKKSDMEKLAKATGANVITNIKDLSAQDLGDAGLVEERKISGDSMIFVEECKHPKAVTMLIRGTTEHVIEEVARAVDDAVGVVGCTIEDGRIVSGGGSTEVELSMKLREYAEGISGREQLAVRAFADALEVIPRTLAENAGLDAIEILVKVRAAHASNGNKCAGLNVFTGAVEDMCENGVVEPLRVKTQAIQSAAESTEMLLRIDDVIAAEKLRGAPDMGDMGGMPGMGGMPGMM
# Sequence of Flap endonuclease 1 (Homo sapiens) (P39748 whole entry, looked up): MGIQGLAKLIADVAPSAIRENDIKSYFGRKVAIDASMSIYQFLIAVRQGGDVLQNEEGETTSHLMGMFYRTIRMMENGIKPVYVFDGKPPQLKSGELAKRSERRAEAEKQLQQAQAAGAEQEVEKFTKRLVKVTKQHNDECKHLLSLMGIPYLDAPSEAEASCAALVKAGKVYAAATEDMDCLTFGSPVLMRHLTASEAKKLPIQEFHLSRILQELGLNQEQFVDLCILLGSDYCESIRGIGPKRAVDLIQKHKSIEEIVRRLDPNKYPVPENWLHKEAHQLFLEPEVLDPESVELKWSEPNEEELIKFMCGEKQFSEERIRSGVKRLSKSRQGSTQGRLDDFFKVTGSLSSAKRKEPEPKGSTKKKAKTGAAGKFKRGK
# Sequence of M-phase phosphoprotein 8 (Homo sapiens) (Q99549 whole entry, looked up): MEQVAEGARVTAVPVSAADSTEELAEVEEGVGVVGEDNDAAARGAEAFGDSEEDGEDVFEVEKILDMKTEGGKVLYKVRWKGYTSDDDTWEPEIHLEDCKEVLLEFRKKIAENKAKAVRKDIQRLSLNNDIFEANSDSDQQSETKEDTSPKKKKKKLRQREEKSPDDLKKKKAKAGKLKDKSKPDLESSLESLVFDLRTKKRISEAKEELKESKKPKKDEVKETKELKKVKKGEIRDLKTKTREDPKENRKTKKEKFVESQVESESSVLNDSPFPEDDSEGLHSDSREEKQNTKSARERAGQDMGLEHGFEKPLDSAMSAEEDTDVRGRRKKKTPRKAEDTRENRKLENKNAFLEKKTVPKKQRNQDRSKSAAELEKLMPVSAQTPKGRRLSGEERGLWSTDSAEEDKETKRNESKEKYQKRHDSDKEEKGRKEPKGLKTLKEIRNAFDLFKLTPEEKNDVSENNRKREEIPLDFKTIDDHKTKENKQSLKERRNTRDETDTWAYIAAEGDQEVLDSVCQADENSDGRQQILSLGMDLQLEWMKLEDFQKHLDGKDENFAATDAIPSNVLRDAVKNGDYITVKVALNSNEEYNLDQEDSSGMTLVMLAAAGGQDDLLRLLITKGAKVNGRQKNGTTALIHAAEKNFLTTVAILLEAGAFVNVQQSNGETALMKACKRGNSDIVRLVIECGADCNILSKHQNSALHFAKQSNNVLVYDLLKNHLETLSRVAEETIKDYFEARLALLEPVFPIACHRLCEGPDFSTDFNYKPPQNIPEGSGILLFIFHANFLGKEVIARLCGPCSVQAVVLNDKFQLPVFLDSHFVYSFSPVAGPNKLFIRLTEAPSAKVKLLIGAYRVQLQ
# Sequence of Chromobox protein homolog 1 (Homo sapiens) (P83916 whole entry, looked up): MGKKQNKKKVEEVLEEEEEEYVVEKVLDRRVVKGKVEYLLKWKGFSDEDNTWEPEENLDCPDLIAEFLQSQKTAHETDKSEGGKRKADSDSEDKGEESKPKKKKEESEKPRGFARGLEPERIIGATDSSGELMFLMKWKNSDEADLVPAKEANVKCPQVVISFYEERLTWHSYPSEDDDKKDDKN
# Sequence of Ubiquitin carboxyl-terminal hydrolase 2 (Homo sapiens) (O75604 whole entry, looked up): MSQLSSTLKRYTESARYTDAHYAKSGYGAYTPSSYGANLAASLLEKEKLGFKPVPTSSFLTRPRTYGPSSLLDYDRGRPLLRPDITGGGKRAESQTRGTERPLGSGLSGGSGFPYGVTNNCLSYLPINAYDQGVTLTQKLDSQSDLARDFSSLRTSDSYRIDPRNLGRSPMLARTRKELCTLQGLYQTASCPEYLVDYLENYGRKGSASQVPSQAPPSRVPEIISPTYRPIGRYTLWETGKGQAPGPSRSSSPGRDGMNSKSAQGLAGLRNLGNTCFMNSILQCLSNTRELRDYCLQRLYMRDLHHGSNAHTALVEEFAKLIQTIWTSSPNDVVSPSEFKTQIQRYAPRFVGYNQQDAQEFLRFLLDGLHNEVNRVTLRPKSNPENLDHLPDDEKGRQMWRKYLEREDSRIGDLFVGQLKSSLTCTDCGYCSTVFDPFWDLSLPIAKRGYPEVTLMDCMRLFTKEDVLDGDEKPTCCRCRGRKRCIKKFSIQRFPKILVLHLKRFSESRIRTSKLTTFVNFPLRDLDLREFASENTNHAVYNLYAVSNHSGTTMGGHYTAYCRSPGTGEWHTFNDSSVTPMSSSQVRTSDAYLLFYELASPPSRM
SMILES,outcome [1],Potency [2],Potency [3],Potency [4],Potency [5],Potency [6],Potency [7],outcome [8],outcome [9],outcome [10],Potency [11],outcome [12],Potency [13],Potency [14],outcome [15],Potency [16],Potency [17],Potency [18],Potency [19]
CCSC(=N)N,inactive,inactive,inactive,inactive,inactive,inactive,inactive,inactive,inactive,inactive,inactive,inactive,inactive,inactive,inactive,,,,
Cn1ccnc1,inactive,inactive,inactive,inactive,inactive,inactive,inactive,inactive,,inactive,inactive,inactive,,,inactive,inactive,inactive,inactive,inactive
COC(=O)C(N)Cc1ccc(Cl)cc1 (centres undefined),inactive,inactive,inactive,inactive,inactive,inactive,inactive,inactive,inactive,inactive,inactive,inactive,inactive,inactive,inactive,,,inactive,0.0067 µM (active)
NC(C(=O)N[C@@H]1C(=O)N2C(C(=O)O)=C(Cl)CS[C@H]12)c1ccccc1 (some centres undefined),inactive,inactive,inactive,inactive,inactive,inactive,inactive,inactive,inactive,inactive,,inactive,inactive,inactive,inactive,,inactive,inactive,
NC(N)=NC(N)=Nc1cccc(Cl)c1,inactive,inactive,inactive,inactive,inactive,inactive,inactive,inactive,inactive,inactive,inactive,inactive,,inactive,inactive,,9.28 µM (active),inactive,inactive
CC(C)(C)NCC(O)COc1cccc2[nH]c(=O)[nH]c12 (centres undefined),inactive,inactive,inactive,inactive,inactive,inactive,inactive,inactive,inactive,,,inactive,inactive,inactive,inactive,inactive,inactive,inactive,inactive
CCN1C(=O)C=CC1=O,inactive,inactive,inactive,inactive,20 µM (active),inactive,inactive,inactive,inactive,inactive,,,inactive,inactive,inactive,,,inactive,
Clc1nccc2c1ccc1ccccc12,inactive,inactive,inactive,inactive,inactive,inactive,inactive,inactive,,inactive,inactive,inactive,inactive,inactive,inactive,inactive,inactive,inactive,inactive
COc1ccc(-c2ccc(N)[n+](CCCC(=O)O)n2)cc1,inactive,inactive,inactive,inactive,inactive,inactive,inactive,inactive,inactive,,inactive,inactive,inactive,inactive,inactive,inactive,,inactive,inactive
CN[C@H](CC(=O)O)C(=O)O,inactive,inactive,inactive,inactive,inactive,inactive,inactive,,,inactive,,inactive,,inactive,inactive,inactive,inactive,inactive,inactive
O=c1ccc2c(OCCCCc3ccccc3)c3ccoc3cc2o1,inactive,inactive,inactive,inactive,inactive,inactive,inactive,inactive,,inactive,inactive,inactive,inactive,,inactive,,,inactive,
O=[N+]([O-])c1cccc2cn[nH]c12,inactive,inactive,inactive,inactive,inactive,inactive,inactive,,inactive,inactive,inactive,,inactive,inactive,inactive,inactive,inactive,inactive,inactive
CCCCCC(O)CCCC(=O)O (centres undefined),inactive,inactive,inactive,inactive,inactive,inactive,inactive,inactive,,,inactive,,inactive,inactive,inactive,,inactive,,inactive
Nc1ncnc2c1ncn2C1CCCO1 (centres undefined),inactive,inactive,inactive,inactive,inactive,inactive,inactive,inactive,,inactive,inactive,,inactive,inactive,inactive,,,inactive,
NC1CONC1=O (centres undefined),inactive,inactive,inactive,inactive,inactive,inactive,inactive,inactive,,inactive,inactive,inactive,inactive,inactive,inactive,inactive,,inactive,
NC(N)=[N+]1CCc2ccccc2C1,inactive,inactive,inactive,inactive,inactive,inactive,inactive,,inactive,inactive,inactive,inactive,inactive,,inactive,inactive,inactive,inactive,inactive
CCC(=O)N1CCN(C(=O)c2ccccc2)CC1,inactive,inactive,inactive,inactive,inactive,inactive,inactive,inactive,,inactive,inactive,inactive,inactive,,inactive,,,inactive,inactive
CNC(=O)c1cc2c(cn1)[nH]c1ccccc12,inactive,inactive,inactive,inactive,inactive,inactive,inactive,inactive,,inactive,,inactive,inactive,,inactive,inactive,,inactive,
CC(N)=O,inactive,inactive,inactive,inactive,inactive,inactive,inactive,,inactive,,inactive,,inactive,,inactive,inactive,inactive,inactive,inactive
N#CC(C#N)=C(N)/C(C#N)=C/c1ccc(O)cc1,inactive,inactive,inactive,inactive,inactive,inactive,inactive,,inactive,,inactive,inactive,,,inactive,inactive,inactive,,
CNc1cc(NS(=O)(=O)c2ccc(N)cc2)nc(NC)n1,inactive,inactive,inactive,inactive,inactive,inactive,inactive,inactive,,inactive,inactive,inactive,,inactive,inactive,,inactive,inactive,
CN(C)C(=O)/N=N/C(=O)N(C)C,inactive,inactive,inactive,inactive,inactive,inactive,inactive,inactive,,inactive,inactive,inactive,inactive,,inactive,,,31.6 µM (active) and inactive,
Cn1c(=O)c2[nH]c(C3CCCC3)nc2n(C)c1=O,inactive,inactive,inactive,inactive,inactive,inactive,inactive,inactive,,,inactive,,inactive,inactive,inactive,,inactive,inactive,inactive
CNc1ncnc2c1ncn2[C@H]1C[C@H](OP(=O)(O)O)[C@@H](COP(=O)(O)O)O1,inactive,inactive,inactive,inactive,inactive,inactive,inactive,inactive,,inactive,inactive,inactive,inactive,inactive,inactive,,inactive,inactive,
NC1(C(=O)O)CCCCC1,inactive,inactive,inactive,inactive,inactive,inactive,inactive,,inactive,,inactive,inactive,inactive,inactive,inactive,inactive,,inactive,
COc1ccccc1N1CCN(CCCNc2c(C)c(=O)n(C)c(=O)n2C)CC1,inactive,inactive,inactive,inactive,inactive,inactive,inactive,inactive,,,,inactive,,inactive,inactive,,14.7 µM (active),inactive,
C[N+](C)(C)CC=O,inactive,inactive,inactive,inactive,inactive,inactive,inactive,,inactive,inactive,inactive,inactive,,,inactive,,inactive,inactive,inactive
